In PubChem BioAssay:

Tested on: XIP peptide (Xip251-270)
Test: small-molecule binders of XIP peptide, primary screen, biochemical, small-molecule microarray, fluorescence 635/667 nm, 0.5 µg/mL protein (AID 1183)
Settings: small-molecule microarray binding, fluorescence 635 nm; higher = more signal
Molecule CCOC(=O)[C@H](Cc1ccccc1)NC(=O)CCC1CC(OC(=O)NCCc2ccc(F)cc2)CC2(CCCC(COC(=O)NCC(c3ccccc3)c3ccccc3)O2)O1 (some centres undefined) has a composite z-score of 0.651. In the case of CC(C)=CCCC(C)=CCON=C1[C@H]2CCn3c(=O)n(C)c(=O)n3[C@H]2[C@H](O)[C@@H]2O[C@H]12, the composite z-score is reported as 0.246. With C=CC[C@@H]1C=C[C@H](ON=C(C)CCN2CCc3nc(CC)c(CC)cc3C2)[C@@H](CO)O1 the composite z-score was -0.0738. CCCNC(=O)OC[C@H]1O[C@H](CCON=CC[C@@H]2C=C[C@H](OC(C)=O)[C@@H](COC(C)=O)O2)C=C[C@@H]1Oc1ccc(OC)cc1 showed a composite z-score of 0.512. Molecule O=C1[C@H]2[C@H]3[C@H](O)[C@H](O)CC(=NOC[C@@H](O)COCc4ccco4)[C@@H]3CC[C@H]2C(=O)N1c1ccc(F)cc1F has a composite z-score of -0.103. C[C@@H]1C=CCC(=O)OC[C@H](C)C(=O)N2CCC[C@H]2C(=O)OC1 showed a composite z-score of 0.827. Molecule COC(=O)[C@H](C)NC(=O)CCC1CC(OC(=O)NCCc2ccc(F)cc2)CC2(CCCC(COC(=O)NCCc3ccc(Cl)cc3)O2)O1 (some centres undefined) has a composite z-score of 0.729. CCCNC(=O)OC[C@H]1O[C@H](CCON=C2[C@H]3CCn4c(=O)n(-c5ccccc5)c(=O)n4[C@H]3[C@H](O)[C@@H]3O[C@H]23)C=C[C@@H]1Oc1ccc(OC)cc1 gave a composite z-score of 0.592. COc1ccc(O[C@H]2C=C[C@@H](c3ccccc3)O[C@@H]2COC(=O)CCC(C)=NOC[C@@H](C)[C@H](OCc2ccccc2)C(C)C)cc1 showed a composite z-score of -0.794. In the case of CCOC(=O)[C@H](CC(C)C)NC(=O)CCC1CC(OC(=O)NCc2cccc3ccccc23)CC2(CCCC(COC(=O)NCCc3ccccc3OC)O2)O1 (some centres undefined), the composite z-score is reported as 0.623. Work on CCc1cc2c(nc1CC)CCN(CCC(C)=NO[C@@H](C)c1cc(-c3c(C)cc(C)cc3C)no1)C2 yielded a composite z-score of 0.325. For COc1cccc([C@H]2Oc3ccc(OC)cc3C(=NOC(C)CN3CCCc4nc(C)c(C)cc43)[C@@H]2O)c1 (some centres undefined), the composite z-score was -0.452. Molecule CO[C@H]1COC(=O)[C@H](C)COC(=O)CC=C[C@@H](C)[C@H](OC)COC(=O)CC=C[C@@H]1C has a composite z-score of -0.0452. For O=C1[C@H]2[C@H]3[C@H](O)[C@H](O)CC(=NO[C@@H]4O[C@H](CO)[C@@H](O)[C@H](O)[C@H]4O)[C@H]3CC[C@H]2C(=O)N1Cc1ccc2c(c1)OCO2, the composite z-score was 0.0812. For CCOC(=O)NN=C1C[C@@H](O)[C@@H](O)[C@@H]2[C@@H]3C(=O)N(C4CCCCC4)C(=O)[C@@H]3CC[C@H]12, the composite z-score was 0.485. Work on Cc1cc(C)c(-c2cc([C@H](C)ON=C3[C@H]4CCn5c(=O)n(-c6ccccc6)c(=O)n5[C@H]4[C@H](O)[C@@H]4O[C@H]34)on2)c(C)c1 yielded a composite z-score of 0.0933. O=C1[C@H]2[C@H]3[C@H](O)[C@H](O)CC(=NOCc4ccccc4)[C@H]3CC[C@H]2C(=O)N1C[C@@H]1CCCO1 gave a composite z-score of 0.567. For C=CC[C@@H]1C=C[C@H](ON=C[C@@H](OC)[C@H](C)C=CCC(=O)OC)[C@@H](CO)O1, the composite z-score was 0.168. Molecule COC(=O)C1=C(C)N(Cc2ccccc2)[C@]23O[C@](C(=O)OC)(C(=O)N2[C@@H]1c1ccccc1)[C@H]1CCOC(=O)[C@H]13 has a composite z-score of -0.202. O=C(NN=C1C[C@@H](O)[C@@H](O)[C@@H]2[C@@H]3C(=O)N(c4cccc(Oc5ccccc5)c4)C(=O)[C@@H]3CC[C@H]12)OCc1ccccc1 showed a composite z-score of 0.0323. CC(CCN1CCCCc2nc(C)c(C)cc21)=NOC(C)CN1CCCCc2nc(C)c(C)cc21 (centres undefined) showed a composite z-score of 0.805. For CC(C)CON=C1C[C@@H](O)[C@@H](O)[C@@H]2[C@@H]3C(=O)N(C[C@@H]4CCCO4)C(=O)[C@@H]3CC[C@H]12, the composite z-score was 0.0241. CC(CCN1CCc2nc(-c3ccccc3)c(-c3ccccc3)cc2C1)=NO[C@@H](C)c1cn([C@H](CO)Cc2ccccc2)nn1 gave a composite z-score of -0.346. With C=COC[C@H]1CN2[C@@H](CC[C@@H](C)[C@@H]2c2ccc(Br)cc2)C(=O)O1 the composite z-score was 0.719.

Tested on: not listed separately
Test: Plasmodium falciparum growth inhibition, primary screen, strain 3D7, DAPI fluorescence, 100 nL (AID 1184);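 note: parasites grown inside human red blood cells in medium with human serum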
Settings: P. falciparum 3D7 growth, 3 d, higher = more signal
CO[C@@H]1COC(=O)CC=C[C@@H](C)[C@@H]2C=C[C@H](O)[C@@H](COC(=O)CCC[C@H]1C)O2 gave a z-score of 0.149. COc1ccc(O[C@H]2C=C[C@@H](c3ccccc3)O[C@@H]2COC(=O)CCC(C)=NOCC[C@@H]2C=C[C@H](OC(C)=O)[C@@H](COC(C)=O)O2)cc1 showed a z-score of -0.703. CO[C@@H]1COC(=O)[C@H](C)NC(=O)[C@@H](C)COC(=O)CCC[C@H]1C showed a z-score of -0.0339. Molecule O=C1C[C@@H](O)[C@@H](O)[C@@H]2[C@@H]3C(=O)N(Cc4ccc5c(c4)OCO5)C(=O)[C@@H]3CC[C@@H]12 has a z-score of -0.522. In the case of CCOC(=O)[C@H](Cc1ccccc1)NC(=O)CCC1CC(OC(=O)NCc2ccc3c(c2)OCO3)CC2(CCCC(COC(=O)NCC3CCCCC3)O2)O1 (some centres undefined), the z-score is reported as -1.96. COc1ccc(O[C@H]2C=C[C@@H](c3ccccc3)O[C@@H]2COC(=O)N2CCCCC2)cc1 showed a z-score of -0.43. In the case of Cc1ccc(S(=O)(=O)N[C@@H]2COC(=O)[C@H](C)COC(=O)CC=C[C@H]2C)cc1, the z-score is reported as -0.18. With O=C1[C@H]2[C@H]3[C@H](O)[C@H](O)CC(=NO[C@@H]4O[C@H](CO)[C@@H](O)[C@H](O)[C@H]4O)[C@@H]3CC[C@H]2C(=O)N1Cc1ccc2c(c1)OCO2 the z-score was -1.06. With COc1ccc(OC[C@H]2Cc3c(-c4ccccc4)nc4c(c3CO2)CN(CCOc2ccccc2)CC4)cc1 the z-score was -1.34. With O=C1[C@H]2[C@H]3[C@H](O)[C@H](O)CC(=NOCc4ccccc4)[C@@H]3CC[C@H]2C(=O)N1C1CCCCC1 the z-score was -0.368. Molecule CC(C)=NOCc1cccc(-c2cc(-c3ccccc3)no2)c1 has a z-score of 2.06. Work on CCOC(=O)[C@H](Cc1ccccc1)NC(=O)CCC1CC(OC(=O)NCCc2ccc(F)cc2)CC2(CCCC(COC(=O)NCC(c3ccccc3)c3ccccc3)O2)O1 (some centres undefined) yielded a z-score of -1.39. Molecule CC(C)=CCCC(C)=CCON=C1[C@H]2CCn3c(=O)n(C)c(=O)n3[C@H]2[C@H](O)[C@@H]2O[C@H]12 has a z-score of -1.55. With C=CC[C@@H]1C=C[C@H](ON=C(C)CCN2CCc3nc(CC)c(CC)cc3C2)[C@@H](CO)O1 the z-score was -0.163. With CCCNC(=O)OC[C@H]1O[C@H](CCON=CC[C@@H]2C=C[C@H](OC(C)=O)[C@@H](COC(C)=O)O2)C=C[C@@H]1Oc1ccc(OC)cc1 the z-score was -0.133. For O=C1[C@H]2[C@H]3[C@H](O)[C@H](O)CC(=NOC[C@@H](O)COCc4ccco4)[C@@H]3CC[C@H]2C(=O)N1c1ccc(F)cc1F, the z-score was -0.561. C[C@@H]1C=CCC(=O)OC[C@H](C)C(=O)N2CCC[C@H]2C(=O)OC1 gave a z-score of 0.207. With COC(=O)[C@H](C)NC(=O)CCC1CC(OC(=O)NCCc2ccc(F)cc2)CC2(CCCC(COC(=O)NCCc3ccc(Cl)cc3)O2)O1 (some centres undefined) the z-score was -1.5. Work on CCCNC(=O)OC[C@H]1O[C@H](CCON=C2[C@H]3CCn4c(=O)n(-c5ccccc5)c(=O)n4[C@H]3[C@H](O)[C@@H]3O[C@H]23)C=C[C@@H]1Oc1ccc(OC)cc1 yielded a z-score of -1.01. In the case of COc1ccc(O[C@H]2C=C[C@@H](c3ccccc3)O[C@@H]2COC(=O)CCC(C)=NOC[C@@H](C)[C@H](OCc2ccccc2)C(C)C)cc1, the z-score is reported as -0.925. CCOC(=O)[C@H](CC(C)C)NC(=O)CCC1CC(OC(=O)NCc2cccc3ccccc23)CC2(CCCC(COC(=O)NCCc3ccccc3OC)O2)O1 (some centres undefined) gave a z-score of -1.83. For CCc1cc2c(nc1CC)CCN(CCC(C)=NO[C@@H](C)c1cc(-c3c(C)cc(C)cc3C)no1)C2, the z-score was 0.319. Work on COc1cccc([C@H]2Oc3ccc(OC)cc3C(=NOC(C)CN3CCCc4nc(C)c(C)cc43)[C@@H]2O)c1 (some centres undefined) yielded a z-score of -1.06. With CO[C@H]1COC(=O)[C@H](C)COC(=O)CC=C[C@@H](C)[C@H](OC)COC(=O)CC=C[C@@H]1C the z-score was 1.7. Work on O=C1[C@H]2[C@H]3[C@H](O)[C@H](O)CC(=NO[C@@H]4O[C@H](CO)[C@@H](O)[C@H](O)[C@H]4O)[C@H]3CC[C@H]2C(=O)N1Cc1ccc2c(c1)OCO2 yielded a z-score of 0.185. Molecule CCOC(=O)NN=C1C[C@@H](O)[C@@H](O)[C@@H]2[C@@H]3C(=O)N(C4CCCCC4)C(=O)[C@@H]3CC[C@H]12 has a z-score of -1.68. With Cc1cc(C)c(-c2cc([C@H](C)ON=C3[C@H]4CCn5c(=O)n(-c6ccccc6)c(=O)n5[C@H]4[C@H](O)[C@@H]4O[C@H]34)on2)c(C)c1 the z-score was 0.173. In the case of O=C1[C@H]2[C@H]3[C@H](O)[C@H](O)CC(=NOCc4ccccc4)[C@H]3CC[C@H]2C(=O)N1C[C@@H]1CCCO1, the z-score is reported as 0.319. In the case of C=CC[C@@H]1C=C[C@H](ON=C[C@@H](OC)[C@H](C)C=CCC(=O)OC)[C@@H](CO)O1, the z-score is reported as 0.167. In the case of COC(=O)C1=C(C)N(Cc2ccccc2)[C@]23O[C@](C(=O)OC)(C(=O)N2[C@@H]1c1ccccc1)[C@H]1CCOC(=O)[C@H]13, the z-score is reported as -0.303. O=C(NN=C1C[C@@H](O)[C@@H](O)[C@@H]2[C@@H]3C(=O)N(c4cccc(Oc5ccccc5)c4)C(=O)[C@@H]3CC[C@H]12)OCc1ccccc1 showed a z-score of -1.43. Work on CC(CCN1CCCCc2nc(C)c(C)cc21)=NOC(C)CN1CCCCc2nc(C)c(C)cc21 (centres undefined) yielded a z-score of -0.883. Work on CC(C)CON=C1C[C@@H](O)[C@@H](O)[C@@H]2[C@@H]3C(=O)N(C[C@@H]4CCCO4)C(=O)[C@@H]3CC[C@H]12 yielded a z-score of -0.421. CC(CCN1CCc2nc(-c3ccccc3)c(-c3ccccc3)cc2C1)=NO[C@@H](C)c1cn([C@H](CO)Cc2ccccc2)nn1 showed a z-score of -0.17. Work on C=COC[C@H]1CN2[C@@H](CC[C@@H](C)[C@@H]2c2ccc(Br)cc2)C(=O)O1 yielded a z-score of 0.0315.
